Screens from PubChem.
RORg inh = blocks mouse ROR gamma transcriptional activity; P51450; Drosophila S2 Gal4-RORgamma UAS-luciferase reporter, 20 h; Potency, µM (highest dose often 53.6 µM), without a hit: at the highest dose activity change, negative = inhibition, hits mostly inhibitors; actives 5.4% (n = 310,000); note: % is set by controls: 0 for no effect and ±100 for the full control effect; nearly all actives have a fitted effect of over 60% in size
Target sequence (P51450 whole entry, looked up, the tested form may be a part): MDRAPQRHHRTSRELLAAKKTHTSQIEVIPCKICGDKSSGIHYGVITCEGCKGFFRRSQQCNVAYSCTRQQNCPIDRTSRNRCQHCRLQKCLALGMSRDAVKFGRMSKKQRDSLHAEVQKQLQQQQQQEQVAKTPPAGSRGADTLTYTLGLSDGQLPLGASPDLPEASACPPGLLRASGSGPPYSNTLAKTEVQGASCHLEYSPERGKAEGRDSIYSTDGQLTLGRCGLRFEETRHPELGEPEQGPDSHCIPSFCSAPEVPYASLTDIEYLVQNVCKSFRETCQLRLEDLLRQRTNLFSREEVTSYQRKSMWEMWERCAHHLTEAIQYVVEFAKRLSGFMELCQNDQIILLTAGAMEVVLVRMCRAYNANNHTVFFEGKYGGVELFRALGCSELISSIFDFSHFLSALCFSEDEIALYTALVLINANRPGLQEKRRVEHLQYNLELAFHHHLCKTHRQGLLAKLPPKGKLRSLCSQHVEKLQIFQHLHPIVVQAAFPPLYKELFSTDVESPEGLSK
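Drosophila S2 cells stably expressing Gal4-DBD/mouse RORγ fusion under metallothionein promoter plus UAS-luciferase; compound 1 h, then 700 uM CuSO4 induction for 20 h at ambient temperature; inhibition read as reduced luminescence.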
SW480 rerep = inducers of DNA re-replication in SW480 colon cancer cells; SW480 DNA re-replication, Hoechst DNA content imaging, 48 h; Potency, µM (highest dose often 46.1 µM), for inactives: at the highest dose re-replication activation, usual class: activators; actives 1.8% (n = 340,000); note: % of control where 0% means no effect; nearly all actives have a fitted effect of over 55% in size
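Treated cells incubate 48 hr (37 C, 5% CO2), are stained 40 min with Hoechst, and nuclear fluorescence is enumerated; a rise in nuclei with high DNA signal marks re-replication.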
VP16 counter = Gal4-VP16 reporter inhibition counter-screen. Drosophila S2 Gal4-VP16 UAS-luciferase, luminescence, 20 h. Potency, µM (titrated, usually from 53.6 µM), without a hit: top-dose activity, negative = inhibition, actives largely listed as inhibitors. actives 3.5% (n = 310,000);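 note: Gal4-VP16 expression switched on by copper sulfate through the metallothionein promoter; % is set by controls: 0 for no effect and ±100 for the full control effect; nearly all actives have a fitted effect of over 50% in size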
ELG1 DNA repair = inhibitors of ELG1-dependent DNA repair in HEK293T cells; Potency, µM (titrated, usually from 46.1 µM), inactives show top-dose activity change, negative = inhibition, most hits filed as inhibitors; HEK293T ELG1-luciferase reporter, luminescence, 16 h; DNA damage induced by 5-fluorouridine; actives 2.3% (n = 330,000); note: % is set by controls: 0 for no effect and ±100 for the full control effect; nearly all actives have a fitted effect of over 55% in size
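Cells (2,000 per well) received 5-fluorouridine plus test compound or DMSO and were incubated 16 hr at 37 °C, 5% CO2. Luciferase activity was read by luminescence 30 min after ONE-Glo addition; signal suppression marked inhibition of damage-induced ELG1 function.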
MCF10A rerep = DNA re-replication induction in MCF 10a cells; MCF 10A DNA re-replication, Hoechst nuclear intensity, 48 h; Potency, µM (titrated, usually from 46.1 µM), for inactives: at the highest dose activity, positive = re-replication, actives largely listed as activators; actives 2.9% (n = 350,000); AID 624296; note: % of control where 0% means no effect; nearly all actives have a fitted effect of over 50% in size
* marks the source's active call; other numbers are inactive results; [ ] = another dose, or the depositor's remark. Shown are actives, neighbours in structure and some others; about 10% of the full set was active somewhere. Calls come from the whole dose curve; as a rule, active = well fitted curve in the direction sought with a large enough effect; inconclusive = small, poorly fitted or top-dose-only effect, or another doubt; inactive = no such curve, though single readings can be large; an effect the other way counts as inactive or inconclusive. Potency is the fitted concentration of half-maximal effect.

What do the screens show for `Cc1cc(C)c(C)c(C(=O)CSc2nnc(-c3ccc4[nH]c(C)c(C)c4c3)o2)c1C`?
RORg inh: inconclusive; SW480 rerep: inconclusive; VP16 counter: inconclusive; ELG1 DNA repair: 16µM*; MCF10A rerep: 13µM*

What do the screens show for `CCOC(=O)C(C#N)(Cc1cc(OC)cc(OC)c1)Cc1cc(OC)cc(OC)c1`?
SW480 rerep: 16%[9.22 µM]; MCF10A rerep: -15%

How did O=C(CCl)NC(=O)NC12CC3CC(CC(C3)C1)C2 do in these assays?
RORg inh: inconclusive; VP16 counter: inconclusive; ELG1 DNA repair: 16µM*; MCF10A rerep: inconclusive

How did Cc1ccc(-c2[nH]ncc2/C=N/n2c(COc3ccccc3C)nc3ccccc3c2=O)cc1 do in these assays?
RORg inh: inconclusive; SW480 rerep: inconclusive; VP16 counter: inconclusive; ELG1 DNA repair: 2.6µM*; MCF10A rerep: 5.8µM*

What do the screens show for `CN1c2ccccc2C(C)(C)C12C=Nc1c(cc(N3CCOCC3)c3ccccc13)O2` (centres undefined)?
RORg inh: inconclusive; SW480 rerep: 21µM*; VP16 counter: inconclusive; ELG1 DNA repair: -4%; MCF10A rerep: 7.3µM*

How did CCOC(=O)N1CCN(CCC(=O)c2ccc(OC)cc2)CC1 do in these assays?
RORg inh: 8%; SW480 rerep: inconclusive; VP16 counter: 4%; ELG1 DNA repair: 23%; MCF10A rerep: 15µM*

Results for Cn1cc(C(=O)NCC2COc3ccccc3O2)c(=O)c2cc(S(=O)(=O)N3CCCCC3)ccc21 (centres undefined) ?
RORg inh: 31%; SW480 rerep: -2%; VP16 counter: -2%; ELG1 DNA repair: 18µM*; MCF10A rerep: -5%

What do the screens show for `CCSc1nnc(NC(=O)C(CC)(C(F)(F)F)C(F)(F)F)s1`?
RORg inh: 10µM*; SW480 rerep: -1%; VP16 counter: 16µM*; ELG1 DNA repair: inconclusive; MCF10A rerep: inconclusive

Results for CCOC(=O)C1CCCN(C(=O)c2ccc(NS(=O)(=O)c3ccc4[nH]c(=O)[nH]c4c3)cc2)C1 (centres undefined) ?
SW480 rerep: -16%; ELG1 DNA repair: 0%; MCF10A rerep: -3%

Results for CC(C)c1ccccc1NC(=O)COC(=O)c1cccnc1 ?
RORg inh: 6%; SW480 rerep: 9%; VP16 counter: -9%; ELG1 DNA repair: -1%; MCF10A rerep: 0%

Results for O=C(NC(=S)Nc1ccc(S(=O)(=O)N2CCCCC2)cc1)c1cccs1 ?
RORg inh: 4.5µM*; SW480 rerep: 13%; VP16 counter: inconclusive; ELG1 DNA repair: -8%; MCF10A rerep: 7%

What do the screens show for `O=C(NC1CCOC1)c1cc(COc2cccc(C(F)(F)F)c2)on1` (centres undefined)?
RORg inh: inconclusive; SW480 rerep: 10%; VP16 counter: -11%; ELG1 DNA repair: inconclusive; MCF10A rerep: -1%

Results for O=C(CSc1nnc(CNC(=O)c2c(F)cccc2Cl)o1)NCc1ccc(F)cc1 ?
RORg inh: -1%; SW480 rerep: -1%; VP16 counter: 0%; ELG1 DNA repair: 0%; MCF10A rerep: 3%

What do the screens show for `COc1ccc(CNC(=O)COC(=O)CC2CC3CCC2C3)cc1OC` (centres undefined)?
RORg inh: 26%; SW480 rerep: 2%; VP16 counter: -17%; ELG1 DNA repair: 6%; MCF10A rerep: 1%

Results for O=C(O)c1cccc(S(=O)(=O)Nc2ccc3c(c2)CCC3)c1 ?
RORg inh: inconclusive; SW480 rerep: -3%; VP16 counter: 10µM*; ELG1 DNA repair: 11%; MCF10A rerep: 1%

How did CC(C)c1onc(C(=O)N2CCN(c3ccccc3)CC2)c1[N+](=O)[O-] do in these assays?
RORg inh: 22%; SW480 rerep: inconclusive; VP16 counter: 8%; ELG1 DNA repair: -11%; MCF10A rerep: -7%

What do the screens show for `CCN(CC)C(=O)c1ccc(-c2nnc(Nc3cccc(O)c3)c3ccccc23)cc1`?
RORg inh: -1%; SW480 rerep: 3%; VP16 counter: -3%; ELG1 DNA repair: inconclusive; MCF10A rerep: 6%

What do the screens show for `C#CCOCCOCCOCCNc1nc(N2CCN(C(=O)[C@H](CCCCN)n3cc([C@@H](N)CO)nn3)CC2)nc(N2CCN(C(=O)[C@H](CCCCN)n3cc([C@@H](N)CC(C)C)nn3)CC2)n1`?
SW480 rerep: -6%; ELG1 DNA repair: inconclusive; MCF10A rerep: 8%

Results for CCC(=O)N1CCc2cc(Br)cc(S(=O)(=O)N3CCC(C(=O)NC(C)(C)C)CC3)c21 ?
RORg inh: -8%; SW480 rerep: 1%; VP16 counter: -19%; ELG1 DNA repair: 7.3µM*; MCF10A rerep: 19%

What do the screens show for `Cn1c(NC(=O)c2ccccc2NC(=O)C(C)(C)C)nc2ccccc21`?
RORg inh: 10µM*; SW480 rerep: 20%; VP16 counter: 11µM*; ELG1 DNA repair: inconclusive; MCF10A rerep: -2%

How did Cc1cc(C)nc(Sc2ncnc3sc4c(c23)CCC4)n1 do in these assays?
RORg inh: inconclusive; SW480 rerep: 13µM*; VP16 counter: -22%; ELG1 DNA repair: inconclusive; MCF10A rerep: -182%[0.0737 µM]

What do the screens show for `Cc1ccc(S(=O)(=O)/N=C/c2c(O)ccc3ccccc23)cc1`?
RORg inh: 18µM*; SW480 rerep: 0%; VP16 counter: inconclusive; ELG1 DNA repair: 13%; MCF10A rerep: 1%

What do the screens show for `Cc1ccc(S(=O)(=O)Cn2nnnc2C(C(C)C)N2CCN(c3nc4ccccc4s3)CC2)cc1` (centres undefined)?
RORg inh: inconclusive; SW480 rerep: 10%; VP16 counter: 5%; ELG1 DNA repair: 18µM*; MCF10A rerep: 1%

Results for O=c1c(O)c(-c2ccccc2)oc2ccccc12 ?
RORg inh: 4µM*; SW480 rerep: 5%; VP16 counter: 7.1µM*; MCF10A rerep: inconclusive

How did CN(C1CCCCC1)S(=O)(=O)c1ccc(S(=O)(=O)N(CC(=O)Nc2ccccc2)C2CC2)cc1 do in these assays?
RORg inh: 2%; SW480 rerep: 3.7µM*; VP16 counter: -1%; ELG1 DNA repair: -12%; MCF10A rerep: 13%

Results for Cc1ccc(NC(=S)N(Cc2ccc(Cl)cc2)Cc2ccc(C(=O)O)cc2)cc1Cl ?
RORg inh: 41%; SW480 rerep: -2%; VP16 counter: 2%; ELG1 DNA repair: 6%; MCF10A rerep: 9%

Results for O=C(CCc1ccccc1)NNC(=O)c1ccc(Cl)cc1 ?
RORg inh: -31%; SW480 rerep: -2%; VP16 counter: -2%; ELG1 DNA repair: 8%; MCF10A rerep: -2%

How did CCOC(=O)c1cnn(-c2ccccc2)c1NC(=O)CN1CCOCC1 do in these assays?
RORg inh: 12%; SW480 rerep: 1%; VP16 counter: -1%; ELG1 DNA repair: inconclusive; MCF10A rerep: 4%

Results for O=C(COC(=O)/C=C/c1ccc(F)cc1)NC1CCCCCC1 ?
SW480 rerep: -7%; ELG1 DNA repair: -2%; MCF10A rerep: -6%

How did Cc1c(Cc2ccccc2)sc(NC(=O)c2ccco2)c1C(N)=O do in these assays?
RORg inh: 37%; SW480 rerep: 1%; VP16 counter: 6%; ELG1 DNA repair: 3%; MCF10A rerep: 15µM*
